Source: PubChem (National Center for Advancing Translational Sciences (NCATS))
Hits are enriched below; roughly 1.5% of the tested compounds scored in any of these assays.
IL-2 act: activators of IL-2 | IL-2 activation reporter assay, cell-based qHTS; stimulated with anti-CD3/CD4/CD28 beads; in transgenic mouse T cells | activation, % (series mostly up to about 46 µM) | 0.065% of 360,000 active | AID 652025; in the data active = activation above about 50%; inconclusive = mostly about 30% to 49%; also: 0% is about no effect
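Screening format: compound pinned onto unstimulated transgenic mouse T cells, 60 min incubation, then anti-CD3/anti-CD4/anti-CD28 bead stimulation for 18 hours at 37 degrees C, followed by EGFP and DsRed detection.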
BRCA1 expr act: increases BRCA1 expression. MCF7-BRCA1-FFLuc reporter, luminescence, 48 h; response scale: scaled: vehicle 0%, 10 µM genistein 100%. Potency, µM (doses to about 46.1 µM), for the others: at the highest dose activation, hits mostly activators. 1.1% of 380,000 active; also: potency is read from the fitted curve at half-maximal effect; nearly all actives have a fitted effect of over 80% in size
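48 h compound treatment of MCF7-BRCA1-FFLuc cells (phenol-red free MEM, 37 °C), then 15 min with luciferase substrate and luminescence imaging.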
gsp antag: antagonists of gsp mutant (McCune-Albright syndrome). 0.4% of 340,000 active. AID 624288. gsp-mutant cells, cAMP HTRF, 30 min. Potency, µM (highest dose often 76.9 µM), for inactives: at the highest dose activity change, negative = inhibition, hits mostly inhibitors; calls by dose curve; cell line not stated here;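 also: intracellular cAMP measured with PDE inhibitor Ro 20-1724 present during compound exposure; potency is read from the fitted curve at half-maximal effect; % is scaled to controls: 0 for no effect and ±100 for the full control effect; nearly all actives have a fitted effect of over 65% in size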
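HTRF cAMP measurement after 30 min RT detection following 30 min, 37C compound treatment alongside […] (added as 300 uM solution) in G418-selected cells seeded at 2000/well and grown 16–24 h.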
mIDH1 inhibitor: inhibitors of human mutant IDH1 R132H | IDH1-R132H enzyme, NADPH consumption, diaphorase/resazurin fluorescence | 0.093% of 390,000 active | Potency, µM (titrated, usually from 76.6 µM), inactives show at the highest dose activity change, negative = inhibition, actives largely listed as inhibitors; also: potency is read from the fitted curve at half-maximal effect; % is scaled to controls: 0 for no effect and ±100 for the full control effect; nearly all actives have a fitted effect of over 65% in size
Target sequence (O75874 whole entry R132H, stated change not applied): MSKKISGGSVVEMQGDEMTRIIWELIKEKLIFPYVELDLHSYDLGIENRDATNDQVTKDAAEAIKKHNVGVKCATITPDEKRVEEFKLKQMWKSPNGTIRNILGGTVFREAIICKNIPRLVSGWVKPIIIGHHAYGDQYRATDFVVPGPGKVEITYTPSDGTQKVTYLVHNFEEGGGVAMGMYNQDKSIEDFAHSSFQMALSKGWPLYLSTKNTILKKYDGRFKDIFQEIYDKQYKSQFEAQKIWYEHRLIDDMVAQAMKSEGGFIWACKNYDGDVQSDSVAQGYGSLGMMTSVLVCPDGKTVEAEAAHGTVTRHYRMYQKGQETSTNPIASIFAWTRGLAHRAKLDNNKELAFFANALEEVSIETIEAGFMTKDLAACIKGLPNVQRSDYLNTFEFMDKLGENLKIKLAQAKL
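IDH1-R132H (0.5 ug/mL dispensed) in pH 7.5 Tris buffer was preincubated 30 min with compound, then given a substrate mix of 0.016 mM NADPH and 2 mM alpha-KG for 80 min at room temperature; remaining NADPH was read by diaphorase/resazurin fluorescence.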
gsp agonist: gsp mutant agonism | gsp mutant cells, cAMP HTRF, 30 min | Potency, µM (doses to about 76.9 µM), for the others: at the highest dose activation (cAMP increase), actives largely listed as activators | 0.13% of 340,000 active; active = well fitted activation curve with a large enough effect; inconclusive = small, poorly fitted or top-dose-only effect, or another doubt; inactive = no such curve, though single readings can be large or run the other way; cell line not stated here;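 also: phosphodiesterase inhibitor Ro 20-1724 added with compounds to block cAMP breakdown; potency is read from the fitted curve at half-maximal effect; nearly all actives have a fitted effect of over 60% in size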
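Cells stably selected in G418 were plated at 2000/well, grown 16-24 hr, then given compounds in DMSO with the PDE inhibitor […] (300 uM solution added) for 30 min at 37C; cAMP was read by HTRF.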
Starred values were filed as active, the others as inactive; u = inconclusive; x = no result given; ! = a repeat was not active; [ ] = another dose, or the depositor's remark. Unless noted, calls follow the shape of the dose curve; as a rule, active = well fitted curve in the direction sought with a large enough effect; inconclusive = small, poorly fitted or top-dose-only effect, or another doubt; inactive = no such curve, though single readings can be large; an effect the other way counts as inactive or inconclusive.

SMILES | IL-2 act | BRCA1 expr act | gsp antag | mIDH1 inhibitor | gsp agonist
c1coc(-c2nn3c(-c4ccco4)nnc3s2)c1 | 0 | 21% | -1% | -1% | 27%
CCCNC(=O)c1cc(Cl)c(NC(=O)C2=CSCCO2)cc1OC | -3 | 7.9µM* | -11% | 12% | -8%
CCN(CC(=O)Nc1ccccc1C(F)(F)F)C(=O)c1ccc(-n2nc(C)c(CCC(=O)OC)c2C)cc1 | 1 | 11% | u | 13% | u
Clc1ccc(/C=N/N2CCCCC2)cc1 | 0 | 43% | -2% | 3% | -2%
CCOc1ccc(C2C=C(c3ccccc3)Nc3nnnn32)cc1 (configuration not stated) | 0 | 7.1µM* | -18% | 0% | 15%
Cc1ccc(Nc2nc(CSc3nnnn3-c3ccccc3)cs2)cc1 | -2 | -32% | u | -2% | -15%
CC1=NN(c2ccccc2)C(=O)/C1=C/C=C/c1ccc(N(C)C)cc1 | -5 | -32% | 35µM* | 0% | 5%
CC(=O)Nc1ccc(NC(=S)NC(=O)/C=C/c2ccco2)cc1 | 3 | -26% | -10% | 0% | -72%
Cc1cc(=O)n(C(C)(C)C)c(=O)n1Cc1ccccc1 | -3 | -3% | 9% | 2% | -52%
COc1cc(/C=N/N=C2/NC(=O)C(CC(=O)O)S2)ccc1OCc1ccc(Cl)cc1 (configuration not stated) | -1 | 4µM* | 1% | 2% | -24%
c1ccc2c(c1)CCN(c1ncnc3nc[nH]c13)C2 | -4 | 3.5µM*! | 6% | 0% | 23%
Cc1ccc(Nc2nc3nonc3[nH]c2=O)cc1Cl | 1 | -41% | 28µM* | 0% | 10%
COc1cc2ccccc2cc1C(=O)Nc1ccc(Cc2ccncc2)cc1 | 0 | -75% | 35µM* | -1% | -4%
CCOc1ccc(NC(=O)Nc2ccc3c(c2)N(C)C(=O)CS3)cc1 | -1 | -3% | -21% | 8% | -41%
CCC(C)C(CO)NCCCn1cnc2c(OCc3ccccc3)ncnc21 (configuration not stated) | 0 | 5% | x | 5% | u
O=C(NCc1ccc(Cl)cc1)Nc1ccc(F)cc1 | -3 | 86% | 15% | -9% | 0%
COc1ccc(C(=O)NCCn2ccc3ccccc32)c(OC)c1 | -3 | 7.9µM* | -14% | 6% | 22%
Cc1ccc(CNC(=O)C2(C)CCN2C(=O)Cc2ccc(C(C)(C)C)cc2)cc1 (configuration not stated) | -1 | 0% | x | x | x
O=C(CC1CCCC1)Nc1nc2ccccc2[nH]1 | 1 | 3.2µM* | 3% | 1% | -26%
C=CCc1cccc(C=Nc2cccn3cc(-c4ccccc4)nc23)c1O | 0 | 11µM* | u | -8% | 26%
O=C(CNCc1ccccc1Cl)Nc1ccc2c(c1)OCCO2 | 0 | 10µM* | 5% | 6% | 3%
CCOc1ccc2c(c1)c(N=Nc1cccc(C(=O)O)c1)c(O)n2C | 0 | 10µM* | u | 2% | -20%
O=C(C[C@H]1C[C@H](C(=O)N2CCCCC2)[C@@]2(CCc3ccccc3)c3[nH]c4ccc(Cl)cc4c3CCN2C1=O)NCc1ccco1 | 0 | -23% | -18% | 0% | x
Cc1nc2ccc(NC(=O)Cc3ccc(Br)cc3)cc2s1 | 0 | 0% | -9% | 5% | -17%[15.4 µM]
CCN1/C(=C\C=C(C(C)=O)C(C)=O)Sc2ccccc21 | 1 | 8% | -26% | 5% | -11%
SMILES | IL-2 act | BRCA1 expr act | gsp antag | mIDH1 inhibitor | gsp agonist
O=C(COc1ccc(Cl)cc1Br)NC(=O)NC1CCCC1 | 0 | 13µM* | -16% | 6% | 12%[15.4 µM]
O=C1Nc2ccccc2Nc2ncccc21 | 0 | -17% | 8% | 10% | -64%
COc1ccccc1-c1ccc(NC2CCCCC2)nn1 | 0 | 7.1µM* | -19% | -2% | u
CC(C)n1c(=O)c2ccccc2n1CC(=O)N1CCOCC1 | 3 | 19% | x | x | x
COc1ccc(N=C2O/C(=C/c3sc(=S)n(CC4CCCO4)c3O)N=C2C#N)cc1 (configuration not stated) | 1 | -12% | 35µM* | 5% | 13%
CCC(C)c1ccc(NC(=O)C2CC3CCC2C3)cc1 (configuration not stated) | 0 | 7.1µM* | -11% | 11% | 20%
CC(C)C[C@@H](CN)NC(=O)c1nc[nH]c1C(=O)N[C@@H](C)C(=O)CNC[C@H](C)NC(=O)c1nc[nH]c1C(=O)N[C@@H](C)C(=O)O | 0 | 2% | 8% | 6% | x
Cc1ccc(OCc2nc(-c3ccccc3)no2)cc1 | -2 | 8.9µM* | 6% | 0% | u
COc1cc(OC)cc(C(=O)NCCCCc2ccccc2)c1 | -1 | -13% | -15% | 4% | 7%
CCCn1cnc2cc(NCc3cccc(OC)c3)ccc21 | -3 | 5µM* | -12% | 5% | -41%
Cc1cc(C(=O)COC(=O)c2ccc(O)cc2)c(C)n1-c1ccccc1F | -1 | -3% | 9% | -6% | 10%[15.4 µM]
CC(=O)c1ccc(NC(=O)C2CC(c3ccc(F)cc3)=NO2)cc1 (configuration not stated) | 3 | 1% | 9% | -1% | 14%
CSc1ccc(CN2CCC(C)(Oc3ccccc3)C2)cc1 (configuration not stated) | 0 | -5% | x | x | x
O=C(Nc1ccnn1C1CCN(CCCc2ccccc2)CC1)c1ccccc1Cl | -5 | -1% | 9% | 5% | 5%
Cc1cc(N2CCN(C)CC2)nc2ccc(NC(=O)c3ccccc3F)cc12 | 0 | 11µM* | 2% | 4% | -51%
O=c1[nH]c2sc3c(c2c2nncn12)CCCC3 | 1 | -4% | 35µM* | 3% | 0%
O=C1NC[C@H](Cc2ccc(O)cc2)N(C[C@@H]2CCCN2C[C@H](Cc2ccc(O)cc2)N2C[C@H](Cc3ccccc3)N(CC3CCCCCC3)C(=O)C2=O)C1=O | 1 | 5% | x | x | x
COc1ccc2c(c1)c(C(=O)CN(C)C)c(C)n2C | x | 19% | x | x | x
O=C(/C=C/c1ccc(Cl)c([N+](=O)[O-])c1)Nc1cccc(NC(=O)c2ccco2)c1 | 0 | -87% | 35µM* | 3% | 20%
COc1cc(-c2n[nH]c(=S)n2-c2ccc(C)cc2)cc(OC)c1OC | -1 | -29% | -8% | 10% | 14µM*
Cc1ccc(S(=O)(=O)N2CCC[C@H]2C(=O)OCC(=O)Nc2ccc3c(c2)OCO3)cc1 | 0 | -25% | -7% | 6% | u
C=CCn1cnc2c(NCc3ccccc3)ncnc21 | 0 | 4µM* | 10% | 0% | 13%
CCOC(=O)c1nn(-c2ccc(C)cc2)cc1O | 1 | u | -9% | 10% | 9%
N/C(=N\O)c1ccc(N2CCN(c3ncccc3C(F)(F)F)CC2)nc1 | -3 | 3.5µM* | -1% | -6% | -1%[15.4 µM]
N#C/C(C(=O)Oc1ccccc1)=C1\C=CC=CN1 | 0 | 3.2µM* | 10% | 9% | 24%
Nc1nc(SCc2ccc(Cl)cc2)ns1 | -1 | 91% | 5% | 5% | 2%
Cc1nc2ccc(NC(=O)c3cnc(Cl)c(Cl)c3)cc2s1 | 1 | 41% | 8.9µM* | 11% | 15%[15.4 µM]
CC(C)(C)CC(=O)O/N=C(\N)c1ccccn1 | -1 | 5µM* | 37% | 6% | 1%
COc1ccc(-n2c(-c3cccc(OC)c3)nc(=S)c3c2CCCC3)cc1 | 1 | -11% | 8% | 2% | 8.9µM*
